# Reference: ChEMBL document CHEMBL4513216, “Probing the Open Global Health Chemical Diversity Library for Multistage-Active Starting Points for Next-Generation Antimalarials” (ACS Infect Dis, 2020)
# About 2,100 (3.2%) of roughly 65,000 compounds showed an effect of 50% or more. The median lay at about -52%. The entries come from a sample that favours strong results as a whole.
# System: Plasmodium falciparum
# Experiment: Screen against P. falciparum Asexual Blood Stage (ABS), at 5uM
# Assay type: functional, Dd2
# Settings: tested at 5 uM
row,SMILES,INHIBITION [%]
1,CCc1c(C)nc2cc(C3CCN(Cc4cccnc4)C3)nn2c1O (stereo not drawn),-81.6
2,CSc1cccc(NC(=O)N2CCC3(CCC(=O)N(C4CC4)C3)CC2)c1,-19.6
3,CC(Cn1cncc1-c1cnn(C2CCCCC2)c1)N1CCCCC1 (stereo not drawn),13.6
4,COc1ccc(CN2C[C@@H]3CN(CCO)C[C@@H]3C2=O)cc1,50.3
5,Cn1cnc2c1C(COCc1ccccc1)N(Cc1cccnc1)CC2 (stereo not drawn),36.7
6,CC(O)Cc1cn(CC2CCN(c3nccc4occc34)CC2)nn1 (stereo not drawn),-39.4
7,Cn1ccnc1CN1CCN(Cc2ccncc2)[C@@H]2CS(=O)(=O)C[C@@H]21,-33.9
8,FC1(F)CCN(c2ccccc2)CC12CCN(c1ncccn1)C2 (stereo not drawn),-145
9,CC(=O)N1CCN(C[C@H]2CC[C@@H](Cc3ccc4ncccc4c3)O2)CC1,-16.4
10,CCNc1nc2c(s1)C(=O)CN(C(=O)NCc1ccccc1)C2,-146
11,Cn1c(CN2CC[C@](C)(O)C(C)(C)C2)cc2ccccc21,-28.6
12,O=C(C[C@@H]1COC[C@H]2CN(C3CCCC3)C[C@@H]12)N1CCCCO1,-31.2
13,c1cnnc(N2CCCC2CNCc2nc(-c3ccoc3)no2)c1 (stereo not drawn),35.2
14,COc1c(F)cc(-c2cccc3c2OC(CN)C3)cc1F (stereo not drawn),35.4
15,CC(C)c1nn(C)c(N(C)C)c1CNC1CCc2cc(F)ccc21 (stereo not drawn),0.843
16,CCn1cnnc1CNC(=O)N1CCN(c2ccccc2Cl)CC1,-79.9
17,Cc1cc(C)nc(N2CCCC(c3cccc(-n4ccnc4)n3)C2)n1 (stereo not drawn),66.3
18,Nc1cc(-c2cccs2)nn(CC(=O)N2CCc3ccccc32)c1=O,-13.9
19,CC(C)(C)NS(=O)(=O)c1ccccc1CNCc1cccc(O)c1,56.9
20,CN1C(=O)CC(c2ccccc2)C12CCN(CC1CC1)CC2 (stereo not drawn),16.7
21,CC(C)CN1C(=O)C2(CCN(CC3CCOCC3)C2)c2ccccc21 (stereo not drawn),39.6
22,O=C(Cn1nc(-c2ccc(F)cc2)oc1=O)NCc1ccc(F)cc1,-11.2
23,CCC(c1ccc(F)cc1F)N1CCN(CCO)CC1 (stereo not drawn),34.1
24,Cc1nc(CN2CCN(c3nc4c(s3)c(C)nn4C)CC2)cs1,-145
25,OC1(CN2CCC(Oc3cccc(C(F)(F)F)c3)CC2)CNCCOC1 (stereo not drawn),64.7
26,CN(Cc1cccc(C(N)=O)c1)c1ncc(C#N)cc1Cl,-76.1
27,FC(F)c1nnc2ccc(N3CCC4(CCOC4)C3)nn12 (stereo not drawn),-52.7

row,SMILES,INHIBITION [%]
1,Cc1cc(CN2CCOC(Cn3nc(C)cc3C)C2)on1 (stereo not drawn),46.7
2,CC(=O)c1cc(CN2C[C@@H]3CC[C@H]2CN(S(=O)(=O)N(C)C)C3)cs1,-60.2
3,O=C1N(Cc2ccc(F)c(F)c2)CCCC12CCN(C1CCCC1)C2 (stereo not drawn),68.1
4,CN(C)C(=O)Cn1c2c(ccc1=O)CCN(Cc1cnn(C)c1)CC2,-39.8
5,CCOCc1nc2c(c(N(C)Cc3ccsc3)n1)CCNCC2,64.4
6,Cc1cc(C2CCCN2CCC(=O)N2CCc3sccc3C2)no1 (stereo not drawn),-1.53
7,COCCN1CCN(CCCS(C)(=O)=O)CC1C (stereo not drawn),-42.5
8,CN(C)S(=O)(=O)N1CC[C@]2(O)CCN(Cc3cc(F)cc(F)c3)C[C@@H]2C1,-81.9
9,CC(C)CCN1CCCC12Cc1ccccc1CNC2=O (stereo not drawn),51.7
10,CN(Cc1nc2ccccc2o1)CC1CCCN1c1cccnn1 (stereo not drawn),69.3
11,CCN(CC)S(=O)(=O)N1CC[C@H](c2ccccc2)[C@H]2NCCCC[C@H]21,57.7
12,CN(C)c1ccc(CNC2=NCCCN2)cc1,-56.7
13,Cn1nc(CN2CCCC2)c2c1CN(c1cnccn1)CC2,-56
14,CCOc1ccc(N(C)Cc2nnc(C)o2)cc1,27.1
15,CC(C)C(=O)N1CCCC2(CCCN2CC2CCCC2)C1 (stereo not drawn),62
16,CCc1cnc(CNC(=O)NCCc2ccc(O)cc2)s1,-13.3
17,O=C(c1occc1CN1C(=O)Cc2ccccc21)N1CCCCCC1,3.14
18,CSCCCN1C[C@H](NC(=O)c2ccc(CO)cc2)[C@@H](C2CC2)C1,17.3
19,COc1cc(CNCCc2cnn(C)c2)cc2c1OCCO2,-7.17
20,CC(C)n1c2ccccc2c2c1cc(C(=O)NCCO)n2C(=O)N(C)C,-69.4
21,O=C1N(Cc2cccc(F)c2)CCC12CCN(c1ccccn1)CC2,50.6
22,Cc1ccc(C(=O)NCc2cc(F)ccc2N2CCCN(C)CC2)o1,34.9
23,Cn1ccnc1CN1CCC2(COCCN(S(=O)(=O)C3CC3)C2)C1 (stereo not drawn),-106
24,O[C@H]1[C@H](n2cc(CN3CCCC3)nn2)c2ccccc2C12CCNCC2,63.2
25,Cc1nc(C)n(CC2CCCN2Cc2nc(N)c3ccccc3n2)n1 (stereo not drawn),-98.4
26,COCc1nc(N(C)C)ncc1C(=O)OC,-29.3
